Test results as given in PubChem BioAssay AID590 (National Center for Advancing Translational Sciences (NCATS), 2007).
Out of some 59,000 compounds screened, about 6,500 (11%) were called active. Inconclusive results (about 15%) are left out. Cut-off read from the data, not from the text of the source: active = max dye-equivalent concentration above about 10 nM; inconclusive = mostly about 1.1 nM to 9.6 nM; inactive = weaker than that. The sample as a whole holds a higher share of actives than the screen did.

Experiment: qHTS Assay for Spectroscopic Profiling in A350 Spectral Region
Conditions: Compound autofluorescence, 340/450 nm, Alexa 350 dye-equivalents; hits give high values

| SMILES | max dye-equivalent concentration |
| --- | --- |
| CCOC(=O)c1c(N)c(C#N)nn1-c1ccccc1C(=O)OC | inactive |
| Cc1cc(=O)n2c3c(cccc13)CCC2 | inactive |
| CCOC(=O)c1c(CN2CCOCC2)n(-c2ccccc2)c2ccc(O)cc12 | inactive |
| CCOC(=O)CC1=CC(=O)Nc2ccccc2N1 | inactive |
| COc1ccc(-c2nc(-c3ccccc3)no2)c(OC)c1 | inactive |
| CNC(=O)n1ccc(C(=O)N2CCCCC2)n1 | inactive |
| O=C(Nc1c(Cl)cccc1Cl)C1CCC1 | inactive |
| CCOc1ccc(Nc2oc(Cc3ccccc3)nc2C#N)cc1 | inactive |
| NC1(C(=O)OCc2ccccc2)CCCC1 | inactive |
| O=C(NCc1ccccn1)Nc1ccc(F)cc1 | inactive |
| N#CC(C(=O)c1ccc(S(=O)(=O)N2CCCCCC2)cc1)c1nc2ccccc2[nH]1 (stereo not given) | 52 nM (active) |
| Cc1cccn2c(=O)c3cc(C(=O)NCc4ccccn4)n(C)c3nc12 | 170 nM (active) |
| CC(=O)c1cccc(NC(=O)N2CCCC2C(=O)NCCC(C)C)c1 (stereo not given) | inactive |
| COc1ccc(-c2nnc(SCC(=O)c3cccs3)o2)c(OC)c1 | inactive |
| CCOc1ccc2nc(NC(=O)CSc3nc4c(c(=O)n(C)c(=O)n4C)n3CC)sc2c1 | inactive |
| O=C(Oc1ccc(-c2nc(-c3ccccn3)no2)cc1)c1ccccc1 | inactive |
| COc1ccc2[nH]c3cc4c(=O)c5cc(OC)ccc5[nH]c4cc3c(=O)c2c1 | inactive |
| CN(C(=O)CSc1nnnn1-c1ccccc1)C1CCCCC1 | inactive |
| CC(C)c1cc(CN(C)C)c(O)c(C(C)(C)C)c1 | inactive |
| Cc1cccc(-n2c(N)cc(=O)nc2SC(C)C(=O)NC2CCCCC2)c1 (stereo not given) | inactive |
| CC(=O)OC(C(=O)NC1CCCCC1)c1ccccc1 (stereo not given) | inactive |
| CCOc1ccc(OCC)c(NC(=O)C2CCN(S(=O)(=O)c3c(C)noc3C)CC2)c1 | inactive |

| SMILES | max dye-equivalent concentration |
| --- | --- |
| CCCCn1c(=S)[nH]c2ncccc2c1=O | inactive |
| C=CCn1c(C2CC(=O)N(c3ccc(C)cc3)C2)nc2ccccc21 (stereo not given) | inactive |
| CCCCOc1ccc(C(C)(O)CCN2CCOCC2)cc1 (stereo not given) | inactive |
| O=C(c1ccco1)N1CCC[C@@]2(CCN(c3ccccc3)C2)C1 | inactive |
| CC(C)OC(=O)c1cc(NC(=O)C2C3CCC(O3)C2C(=O)O)cc(C(=O)OC(C)C)c1 (stereo not given) | 13 nM (active) |
| COc1cccc(Oc2ccc(N)cc2)c1 | inactive |
| Cc1ccc2nc(-c3ccc(SCC(=O)Nc4cc(C)on4)nc3)[nH]c2c1 | 30 nM (active) |
| COc1ccc(N(CC(=O)NC(C)(C)C)C(=O)c2ccco2)cc1 | inactive |
| COc1cccc(C2/C(=C(/O)c3ccncc3)C(=O)C(=O)N2CCCN(C)C)c1 (stereo not given) | inactive |
| O=c1[nH]nc(Cc2ccccn2)c2ccccc12 | inactive |
| Cc1cc(-n2nc(C)cc2C)n2ncc(-c3ccccc3)c2n1 | inactive |
| O=C(CSC1=Nc2ccccc2C2=NC(c3ccccc3)C(=O)N12)NCC1CCCO1 (stereo not given) | 590 nM (active) |
| Cc1oc2nc(SCC(=O)NCc3cccnc3)nc(N)c2c1C | inactive |
| CCOC(=O)c1cc(-c2ccc(Cl)s2)nc2c1c(C)nn2C | 240 nM (active) |
| CCn1c(SCC(=O)NCc2ccco2)nnc1-c1ccc(N)cc1 | inactive |
| CCOc1ccccc1NC(=O)CCN1CCN(S(=O)(=O)c2ccc(OC)cc2)CC1 | inactive |
| c1nc(COc2nsnc2N2CCOCC2)cs1 | inactive |
| c1ccc(-c2nnc3n2NC(c2ccc4c(c2)OCO4)S3)cc1 (stereo not given) | inactive |
| Cc1ccccc1NC(=O)CNc1ccccc1N1CCCCC1 | inactive |
| CNC(=O)C1CC(=O)N(Cc2ccc3c(c2)OCO3)C(=Nc2ccc(F)cc2)S1 (stereo not given) | inactive |
| CN(CCC#N)c1ncnc2scc(-c3ccccc3)c12 | inactive |
| CC1(c2ccccc2Cl)NC(=O)N(CC(=O)NC(=O)NCc2ccco2)C1=O (stereo not given) | inactive |

| SMILES | max dye-equivalent concentration |
| --- | --- |
| CC(=NC1CCN(Cc2ccccc2)CC1)c1c(O)[nH]c(=O)[nH]c1=O | inactive |
| Cc1ccc2c(CSc3nncs3)cc(=O)oc2c1 | inactive |
| COc1ccccc1NC(=O)C1=C(C)NC2=C(C(=O)CCC2)C1c1ccc(C)o1 (stereo not given) | 16 nM (active) |
| COC(=O)N1CN(C(=O)OC)CN(C(=O)OC)C1 | inactive |
| CCOC(=O)c1[nH]c2ccc(OC)cc2c1NC(=O)CCN1CCN(Cc2ccccc2)CC1 | 64 nM (active) |
| CC(=O)NS(=O)(=O)c1ccccc1 | inactive |
| CCOC(=O)c1c(C)[nH]c(C)c1C(=O)CSc1nc(N)cc(N)n1 | inactive |
| CCOc1ccc(-c2nnc3ccc(SC)nn23)cc1 | 12 nM (active) |
| O=C(CN1C2CCC1CC(NC(=O)C1CC1)C2)NCc1ccccc1 (stereo not given) | inactive |
| NCCNCC1CCNCC1 | inactive |
| COc1cc(-c2nnc(Cn3cc(C(F)(F)F)ccc3=O)o2)cc(OC)c1OC | inactive |
| Cc1ccc(C)c(NC(=O)C2CCCN2C(=O)OC(C)(C)C)c1 (stereo not given) | inactive |
| CC(C)CCNc1nc(N2CCCC2)c2c(c1C#N)CCN(C)C2 | 33 nM (active) |
| O=C(Nc1ccc(F)cc1)c1cccnc1N1CCOCC1 | inactive |
| O=C(CC1N=C2c3ccccc3N=C(SCc3ccccc3Cl)N2C1=O)NCc1ccco1 (stereo not given) | 17 nM (active) |
| C=CCn1c(SCn2nnc3ccccc3c2=O)nnc1-c1ccc(Cl)cc1 | inactive |
| CN1CCN(c2ncc3nc(-c4ccc(Cl)cc4)c(=O)n(-c4ccccc4)c3n2)CC1 | 53 nM (active) |
| COc1c(C(=O)N2CCCC2)ccc2ccccc12 | inactive |
| O=C(c1cccc(F)c1)N1CCC2(CC1)CCN(c1ccccc1)CC2 | inactive |
| CC1(C)Cc2ccccc2-c2nnc(-c3cccc(O)c3)n21 | inactive |
| Cc1c(C(=O)OCc2cc(=O)n3cc(Br)ccc3n2)oc2ccccc12 | inactive |
| COC(=O)c1sc(NC(=O)c2csc3c2CCCC3)nc1C | inactive |

| SMILES | max dye-equivalent concentration |
| --- | --- |
| O=C(Nc1cccc(F)c1)N1CCC2(CC1)CCN(S(=O)(=O)c1ccccc1)CC2 | inactive |
| CCOc1ccc(NC(=O)N2CCN(CC)CC2)cc1 | inactive |
| COc1ccc2[nH]cc(CCNc3ncnc4ccc(-c5ccc(C(=O)N(C)C)cc5)cc34)c2c1 | inactive |
| Cc1nc(NC(=O)CCC(=O)O)sc1C(=O)N(C)C | inactive |
| COCCOC(=O)C1=C(C)NC(=O)CC1c1cc2c(cc1Br)OCO2 (stereo not given) | inactive |
| CCC(c1nnnn1Cc1ccco1)N(Cc1cc2cc(OC)ccc2[nH]c1=O)C1CCCCC1 (stereo not given) | 21 nM (active) |
| COc1cccc(-c2nnc(N(C)C(=O)c3ccno3)s2)c1 | 32 nM (active) |
| Cc1cc(=O)[nH]c(SCC(=O)N2c3ccccc3CC2C)n1 (stereo not given) | inactive |
| COc1cc(-c2nn3c(-c4cccc(C)c4)nnc3s2)cc(OC)c1OC | 2600 nM (active) |
| CC[C@@H]1Cc2cc(O)ccc2C2=C1c1ccc(O)cc1C[C@H]2CC | 260 nM (active) |
| O=C(COc1ccc2c3c(c(=O)oc2c1)CCC3)NC1CCCCC1 | 82 nM (active) |
| CCCC(=O)Nc1nnc(CC(=O)OCC)s1 | inactive |
| CCCn1c(SCC(=O)Nc2c(C)cccc2C)nnc1C(C)C | inactive |
| Cn1c(=O)[nH]c(=O)c2c1nc(N(CCO)Cc1ccccc1)n2Cc1ccccc1Cl | inactive |
| CCNc1nc(N)nc(Oc2ccc(OCC)nn2)n1 | inactive |
| CCOC(=O)CCc1c(C)c2ccc(OCc3nn[nH]n3)c(C)c2oc1=O | 30 nM (active) |
| Cc1ccc(S(=O)(=O)NCC(=O)OCC(=O)N2CCc3ccccc32)cc1 | inactive |
| Cc1cccc(NC(=O)CSc2nc3c(c(=O)[nH]2)CCC3)c1C | inactive |
| Cc1ccc(-c2noc(CSc3nnc(-c4ccccc4)n3C)n2)cc1 | inactive |
| CCn1c(CNc2ccc(OC)cc2)nnc1SCC(=O)c1ccc(OC)cc1 | inactive |
| CNC(=O)c1ccc2nc(NC(C)=O)sc2c1 | inactive |
| CCOC(=O)CSc1nnc(CNc2ccc(F)cc2)o1 | inactive |

| SMILES | max dye-equivalent concentration |
| --- | --- |
| O=C(COC(=O)C12CC3CC(CC(C3)C1)C2)NCc1ccco1 | 16 nM (active) |
| CC(C)(C)c1ccc(C(=O)CSc2ncn[nH]2)cc1 | inactive |
| C[C@@H]1C[C@H]2[C@@H]3C[C@H](F)C4=CC(=O)C=C[C@@]4(C)[C@]3(F)[C@H](O)C[C@]2(C)[C@@]1(O)C(=O)CO | inactive |
| Cc1ccc2[nH]c3c(c2c1)CN(C(=O)CN1CCN(c2ccccc2)CC1)CC3 | inactive |
| Cc1ccc(S(=O)(=O)N2CCOCC2)cc1C(=O)NCc1ccc(F)cc1 | inactive |
| CCOC(=O)CSc1nc2c(c(=O)n(Cc3ccccc3Cl)c(=O)n2C)n1C | inactive |
| CCOC(=O)N1CCN(Cc2oc(CO)cc(=O)c2O)CC1 | inactive |
| CC(NC(=O)CSc1nc2c(cc1C#N)CN(C)CC2)c1ccccc1 (stereo not given) | 26 nM (active) |
| COc1c(F)c(F)c(-c2csc(N)n2)c(F)c1F | 15 nM (active) |
| Cc1cccc(N2CCN(C(c3ccccc3)c3nnnn3CC3CCCO3)CC2)c1C (stereo not given) | inactive |
| CCOC(=O)c1c(C)n(C)c2ccc(OC)c(NC(=O)CN3CCC4(CC3)OCCO4)c12 | inactive |
| CSc1ccc(-c2c(C#N)c(N)nc3c2c(C)nn3-c2ccccc2)cc1 | 360 nM (active) |
| Cc1ccc(C)c(S(=O)(=O)N2CC(=O)Nc3ccccc32)c1 | inactive |
| c1ccc2c(CNn3cnnc3)cccc2c1 | inactive |
| CC1CCCCN1S(=O)(=O)c1ccc(C(=O)Nc2nnc(-c3cccs3)o2)cc1 (stereo not given) | inactive |
| COc1ccc(CCN(C)CCN2C(=O)c3ccccc3C2=O)cc1OC | inactive |
| COCCCNC(=O)CSc1nc2ccc(N3CCOCC3)cc2c(=O)n1CCc1ccccc1 | 69 nM (active) |
| O=C(O)c1cccc(S(=O)(=O)NCCO)c1 | inactive |
| CCc1ccc(NC(=O)CSc2nc3ccccc3c(=O)n2CCN2CCOCC2)cc1 | inactive |
| CC(=O)N1CCN(c2ccc(NCc3ccc(C(C)C)cc3)cc2)CC1 | inactive |
| CCC(c1nnnn1C1CCCC1)N1CCN(C(=O)c2ccco2)CC1 (stereo not given) | inactive |
| COc1cc(C2C3C(=O)N(c4ccccc4)C(=O)C3ON2c2ccccc2)ccc1O (stereo not given) | inactive |
